The source of these data is article PMC9838217, “Structure of SALL4 zinc finger domain reveals link between AT-rich DNA binding and Okihiro syndrome”.

Numbering of substitutions follows the chain as printed.

Holding throughout (test): HT-SELEX; high values mean tight binding
Holding throughout (settings): protein: recombinant; vector His6-GST; dsDNA, one strand shown

One assay has as its target T1, SALL4 ZFC4 WT (HT-SELEX) (Mus musculus, UniProt Q8BX22 870-940).
T1 sequence: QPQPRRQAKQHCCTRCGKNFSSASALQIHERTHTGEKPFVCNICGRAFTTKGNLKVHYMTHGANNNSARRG
In outline: (§1)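 Recombinant mouse SALL4 zinc finger cluster 4 (residues 870–940, 1 µg), purified, was mixed with library DNA (1.5 µg in the first cycle, 200 ng thereafter) in 100 µl of buffer containing 10 mM Tris–HCl pH 7.5, 50 mM NaCl, poly(dI-dC) and DTT, and left for 10 min at room temperature. Complexes were captured on Ni2+ beads, washed, amplified by PCR and reselected for up to 6 cycles in triplicate, after which MiSeq sequencing and a 6-mer scan followed. Binding signal is the read fraction of each canonical k-mer, given as fold change relative to the starting random library.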

The target of assay [1] is T2, SALL4 ZFC4 R900W (HT-SELEX) (Mus musculus, UniProt Q8BX22 870-940, R900W).
T2 sequence: T1 sequence with R31W
In outline: as §1

In assay [2] the target is T3, SALL4 ZFC4 G921D (HT-SELEX) (Mus musculus, UniProt Q8BX22 870-940, G921D).
T3 sequence: T1 sequence with G52D
The gist of the method:
as §1

As for AGGAGA, the binding signal in the assay with SALL4 ZFC4 WT (HT-SELEX) was determined as 0.932 ± 0.027 fold-change vs cycle 0; in assay [1], 1.09 ± 0.059 fold-change vs cycle 0; in assay [2] it was 1.06 ± 0.044 fold-change vs cycle 0.
Turning to AATCCC, the binding signal with SALL4 ZFC4 WT (HT-SELEX) amounted to 0.882 ± 0.0212 fold-change vs cycle 0; in assay [1] it was 0.932 ± 0.0228 fold-change vs cycle 0; in assay [2], 0.963 ± 0.0176 fold-change vs cycle 0.
CAGACC: the binding signal with SALL4 ZFC4 WT (HT-SELEX) worked out at 0.367 ± 0.0114 fold-change vs cycle 0; in assay [1] it was 0.461 ± 0.0322 fold-change vs cycle 0; in assay [2], 0.553 ± 0.0477 fold-change vs cycle 0.
For the sequence ACCCTG, the binding signal in the assay with SALL4 ZFC4 WT (HT-SELEX) turned out to be 0.474 ± 0.0232 fold-change vs cycle 0; in assay [1], 0.563 ± 0.034 fold-change vs cycle 0; in assay [2] it was 0.648 ± 0.0451 fold-change vs cycle 0.
On to AACAAT, for which the binding signal in the assay with SALL4 ZFC4 WT (HT-SELEX) was found to be 2.06 ± 0.132 fold-change vs cycle 0; in assay [1], 1.95 ± 0.114 fold-change vs cycle 0; in assay [2], 1.79 ± 0.145 fold-change vs cycle 0.
GAAACC: the binding signal with SALL4 ZFC4 WT (HT-SELEX) is 0.748 ± 0.0342 fold-change vs cycle 0; in assay [1], 0.843 ± 0.0163 fold-change vs cycle 0; in assay [2], 0.916 ± 0.0216 fold-change vs cycle 0.
On to CAGAAA, for which the binding signal with SALL4 ZFC4 WT (HT-SELEX) turned out to be 1.12 ± 0.0595 fold-change vs cycle 0; in assay [1] it was 1.18 ± 0.0406 fold-change vs cycle 0; in assay [2], 1.15 ± 0.0688 fold-change vs cycle 0.
Regarding GGAGAA, the binding signal with SALL4 ZFC4 WT (HT-SELEX) was 0.849 ± 0.0319 fold-change vs cycle 0; in assay [1], 0.985 ± 0.0471 fold-change vs cycle 0; in assay [2], 0.959 ± 0.0602 fold-change vs cycle 0.
For ATTCAC, the values for the binding signal (with SALL4 ZFC4 WT (HT-SELEX); in assay [1]; in assay [2]) were 1.32 ± 0.0734 fold-change vs cycle 0, 1.45 ± 0.0876 fold-change vs cycle 0 and 1.38 ± 0.121 fold-change vs cycle 0, respectively.
The matching figures for AGAGAG: 0.922 ± 0.0426 fold-change vs cycle 0, 1.09 ± 0.0215 fold-change vs cycle 0 and 1.14 ± 0.0249 fold-change vs cycle 0.
For CTCTGA the same measures were 0.812 ± 0.0446 fold-change vs cycle 0, 0.948 ± 0.0551 fold-change vs cycle 0 and 0.993 ± 0.0433 fold-change vs cycle 0.
Turning to CGGTTC, the binding signal with SALL4 ZFC4 WT (HT-SELEX) worked out at 0.342 ± 0.0141 fold-change vs cycle 0; in assay [1], 0.423 ± 0.038 fold-change vs cycle 0; in assay [2] it was 0.53 ± 0.0844 fold-change vs cycle 0.
In the case of AAGGCT, the binding signal in the assay with SALL4 ZFC4 WT (HT-SELEX) amounted to 0.61 ± 0.0387 fold-change vs cycle 0; in assay [1], 0.726 ± 0.0643 fold-change vs cycle 0; in assay [2] it was 0.8372 ± 0.00507 fold-change vs cycle 0.
As for CTCTAC, the binding signal in the assay with SALL4 ZFC4 WT (HT-SELEX) was found to be 0.799 ± 0.0191 fold-change vs cycle 0; in assay [1], 0.917 ± 0.016 fold-change vs cycle 0; in assay [2], 0.954 ± 0.0195 fold-change vs cycle 0.
As to AGCCTA, the binding signal worked out at 0.614 ± 0.0322 fold-change vs cycle 0 in the assay with SALL4 ZFC4 WT (HT-SELEX), 0.728 ± 0.0355 fold-change vs cycle 0 in assay [1] and 0.832 ± 0.0333 fold-change vs cycle 0 in assay [2].
On to AGGTAG, for which the binding signal with SALL4 ZFC4 WT (HT-SELEX) is 0.817 ± 0.0419 fold-change vs cycle 0; in assay [1], 0.986 ± 0.0401 fold-change vs cycle 0; in assay [2] it was 0.998 ± 0.0166 fold-change vs cycle 0.
ATAGTG: the values for the binding signal (in the assay with SALL4 ZFC4 WT (HT-SELEX); in assay [1]; in assay [2]) were 1.28 ± 0.0269 fold-change vs cycle 0, 1.33 ± 0.0375 fold-change vs cycle 0 and 1.31 ± 0.0797 fold-change vs cycle 0, respectively.
The matching figures for CCACCA: 0.417 ± 0.0318 fold-change vs cycle 0, 0.471 ± 0.033 fold-change vs cycle 0 and 0.582 ± 0.0561 fold-change vs cycle 0.
Turning to CACAGA, the binding signal was 0.669 ± 0.0131 fold-change vs cycle 0 with SALL4 ZFC4 WT (HT-SELEX), 0.784 ± 0.0217 fold-change vs cycle 0 in assay [1] and 0.8476 ± 0.00739 fold-change vs cycle 0 in assay [2].
Turning to CATTGA, the figures for the binding signal (with SALL4 ZFC4 WT (HT-SELEX); in assay [1]; in assay [2]) were 1.25 ± 0.0236 fold-change vs cycle 0, 1.39 ± 0.0271 fold-change vs cycle 0 and 1.35 ± 0.0347 fold-change vs cycle 0, respectively.
Take TGCTAA: the binding signal with SALL4 ZFC4 WT (HT-SELEX) was found to be 1.16 ± 0.0453 fold-change vs cycle 0; in assay [1] it was 1.24 ± 0.0475 fold-change vs cycle 0; in assay [2], 1.21 ± 0.0656 fold-change vs cycle 0.
Consider GCAGGA, for which the binding signal turned out to be 0.338 ± 0.0276 fold-change vs cycle 0 in the assay with SALL4 ZFC4 WT (HT-SELEX), 0.413 ± 0.0223 fold-change vs cycle 0 in assay [1] and 0.489 ± 0.0596 fold-change vs cycle 0 in assay [2].
Take CAATTC: the binding signal with SALL4 ZFC4 WT (HT-SELEX) was 1.19 ± 0.016 fold-change vs cycle 0; in assay [1] it was 1.29 ± 0.063 fold-change vs cycle 0; in assay [2], 1.25 ± 0.0527 fold-change vs cycle 0.
The matching figures for ATAAGG: 1.55 ± 0.0418 fold-change vs cycle 0, 1.63 ± 0.0717 fold-change vs cycle 0 and 1.46 ± 0.077 fold-change vs cycle 0.
For ACCCCA the same measures were 0.468 ± 0.0336 fold-change vs cycle 0, 0.525 ± 0.0104 fold-change vs cycle 0 and 0.602 ± 0.0476 fold-change vs cycle 0.
As for TATAGA, the binding signal with SALL4 ZFC4 WT (HT-SELEX) amounted to 2.35 ± 0.163 fold-change vs cycle 0; in assay [1], 2.02 ± 0.132 fold-change vs cycle 0; in assay [2] it was 1.81 ± 0.192 fold-change vs cycle 0.
In the case of AAGTGG, the figures for the binding signal (with SALL4 ZFC4 WT (HT-SELEX); in assay [1]; in assay [2]) were 0.762 ± 0.0311 fold-change vs cycle 0, 0.891 ± 0.0548 fold-change vs cycle 0 and 0.909 ± 0.0639 fold-change vs cycle 0, respectively.
With AATTAC, the binding signal in the assay with SALL4 ZFC4 WT (HT-SELEX) came out at 2.12 ± 0.116 fold-change vs cycle 0; in assay [1], 2 ± 0.127 fold-change vs cycle 0; in assay [2] it was 1.82 ± 0.181 fold-change vs cycle 0.
The matching figures for GAACCC: 0.462 ± 0.0176 fold-change vs cycle 0, 0.565 ± 0.0113 fold-change vs cycle 0 and 0.668 ± 0.0409 fold-change vs cycle 0.
For GCTTCC the same measures were 0.35 ± 0.00821 fold-change vs cycle 0, 0.454 ± 0.0368 fold-change vs cycle 0 and 0.567 ± 0.0502 fold-change vs cycle 0.
